Shown are actives, neighbours in structure and some others; about 6% of the full set was active somewhere.
D1 ag = activates the human D1 dopamine receptor | HEK293 T-REx D1 cells, calcium flux, agonist mode | AID 504660 | P21728 | activation, % at 2 µM | 1% of 360,000 active; in the data active means activation above about 30%
Target sequence (P21728 whole entry, looked up): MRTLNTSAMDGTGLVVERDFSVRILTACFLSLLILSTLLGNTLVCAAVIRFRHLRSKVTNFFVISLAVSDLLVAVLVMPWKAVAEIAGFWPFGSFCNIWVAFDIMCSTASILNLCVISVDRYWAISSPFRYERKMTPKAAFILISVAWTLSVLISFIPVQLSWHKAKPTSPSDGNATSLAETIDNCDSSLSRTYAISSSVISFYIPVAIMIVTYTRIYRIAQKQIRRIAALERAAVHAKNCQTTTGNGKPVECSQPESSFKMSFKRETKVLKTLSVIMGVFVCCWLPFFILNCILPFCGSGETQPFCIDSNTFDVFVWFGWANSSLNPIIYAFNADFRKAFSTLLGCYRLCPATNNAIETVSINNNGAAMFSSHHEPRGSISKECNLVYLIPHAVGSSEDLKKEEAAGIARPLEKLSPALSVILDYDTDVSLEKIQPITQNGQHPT
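Tetracycline-induced HEK293 TREx D1 cells, force-coupled to calcium signalling, were dye-loaded with a no-wash calcium kit. Compound was pin-added after a 10 s baseline. Fluorescence was read kinetically at 1 cycle/s for 180 s, with calcium rises flagged as agonism.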
D3 ag = activates the human D3 dopamine receptor. P35462. D3R DiscoveRx beta-arrestin cells, luminescence, 90 min. max activation, %. 0.58% of 410,000 active. AID 652048; in the data active means max activation above about 30%
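Cells at 1500/well, incubated overnight, then treated with pinned compounds (dopamine as control) for 90 min at 37 degrees C. DiscoveRx reagent added for 30 - 60 minutes at room temperature; luminescence read.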
D1 antagonist = antagonists of human D1 dopamine receptor. P21728. HEK293 TREx D1 cells, calcium flux, dopamine EC80; stronger effect = lower value. activity change, negative = inhibition, % at 10 µM. 3.2% of 360,000 active. AID 504652; in the data active means activity change below about -30%
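Calcium flux readout: force-coupled, inducible Hek293 Trex D1 line, cells induced overnight at 30 C with tetracycline, dye-loaded 30–90 min at RT. Antagonism scored against EC80 dopamine challenge given 180 s after compound.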
DRD3 antagonist = D3 dopamine receptor (human) antagonism; P35462; D3R cells, DiscoveRx beta-arrestin luminescence, antagonist mode; stronger effect = lower value; max response, negative = inhibition, %; 2.5% of 360,000 active; in the data active means max response below about -50%; inconclusive means no clear call, values can overlap the other calls
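Cells plated overnight at 1500 cells/well, then exposed to library compounds with dopamine controls for 90 minutes at 37 degrees C. DiscoveRx reagent added for 30–60 minutes at room temperature; luminescence read, quantitative HTS format.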
D1 PAM = enhances dopamine response at the human D1 receptor. P21728. HEK293 TREx D1 cells, calcium flux, dopamine EC20 potentiation. potentiation, % at 10 µM. 0.036% of 360,000 active; in the data active means potentiation above about 30%
Large screens that a line does not name were inactive.

Cc1ccc(S(=O)(=O)NCCc2nnc3ccc(SCC(=O)Nc4ccc(OC(F)(F)F)cc4)nn23)cc1	none (no result: DRD3 antagonist)
Cc1ccc(S(=O)(=O)NC(=O)N[C@@H](C)Cc2ccccc2)cc1	none (no result: D1 ag, D1 antagonist, DRD3 antagonist, D1 PAM)
O=C(OCC(O)COC(=O)c1cccnc1)c1cccnc1	none
O=C1C2C3C=CC(C4CC34)C2C(=O)N1CCCCN1CCN(c2ccc(F)cc2)CC1 (stereo not given)	DRD3 antagonist -85.0 (no result: D1 ag, D1 antagonist, D1 PAM)
C(=N\Nc1nc(N2CCCCCC2)nc(N2CCCCCC2)n1)/c1ccccc1	none
Cc1cccc(Nc2nnc(-c3ccc(C)c(S(=O)(=O)N4CCN(C)CC4)c3)c3ccccc23)c1	D1 antagonist -43.8 (no result: DRD3 antagonist)
O=c1[nH]cc(N=Cc2cc(Cl)cc(Cl)c2O)c(=O)[nH]1	DRD3 antagonist -67
CCN(CC)CCNC(=O)c1cc2c(=O)n(C)c3cc(Cl)ccc3c2s1	none (no result: DRD3 antagonist)
CCN1C(=O)[C@H]2[C@@H](c3ccc(-c4ccccc4)c(OC)c3)N[C@@](CC(C)C)(C(=O)OC)[C@H]2C1=O	DRD3 antagonist -51 (no result: D1 ag, D1 antagonist, D1 PAM)
CCOC(=O)c1sc2ccccc2c1OC(=O)c1ccc(C)cc1	D3 ag 35.4
CCc1cc2cc(C)ccc2nc1SCC(=O)NNC(=O)c1ccco1	D1 ag 34 (no result: D1 PAM)
Clc1ccc2[nH]c3c(N4CCC5(CC4)OCCO5)ncnc3c2c1	D1 antagonist -35
COc1cc(/C=N/NC(=O)CCn2c3ccccc3c3ccccc32)cc(OC)c1OC	D3 ag 41.7
N#Cc1c(C#N)c(SSc2c(C#N)c(C#N)c(N)n2-c2ccccc2)n(-c2ccccc2)c1N	DRD3 antagonist inconclusive (no result: D1 ag, D1 antagonist, D1 PAM)
O=C(CN1CCC(n2nnc3cc(F)ccc32)CC1)NCCc1ccccc1	none
CCc1ccc(S(=O)(=O)c2c[nH]c3cc(OC)c(OC)cc3c2=O)cc1	D1 antagonist -43 (no result: DRD3 antagonist)
COc1ccc(OCCN2CCC(C(=O)NC(c3ccc(OC)cc3)c3ccccn3)CC2)cc1 (stereo not given)	DRD3 antagonist -67 (no result: D1 ag, D1 antagonist, D1 PAM)
COc1ccc(N2CCN(c3nc4cc(C)ccc4cc3C=O)CC2)cc1	D3 ag 31
O=S(=O)(c1cccc(F)c1)N1CCc2sccc2C1c1ccc(OC(F)(F)F)cc1 (stereo not given)	D1 antagonist -41
Cc1ccc(NC(=O)CC2=NC(=O)C(CC(=O)Nc3ccccc3F)S2)cc1 (stereo not given)	D1 antagonist -49.8
CCc1sc(C(=O)NC2CCN(C)CC2)cc1Br	D1 ag 36.4
COc1ccccc1NS(=O)(=O)c1ccc(C)c(C(=O)NC2CCN(Cc3ccccc3)CC2)c1	DRD3 antagonist inconclusive
CCc1ccc(Cn2nnc(C(=O)Nc3cccc(C)c3)c2N)cc1	DRD3 antagonist inconclusive (no result: D1 PAM)
Cc1ccc(SCC(=O)OCn2nnc3ccccc3c2=O)cc1C	D1 antagonist -33.5
CC1(CC(=O)N/N=C/c2ccc(-c3cccc(C(F)(F)F)c3)o2)OCCO1	D1 antagonist -36.8
COc1ccc(NC(=O)/C(C#N)=C\c2ccc(N3CCOCC3)o2)cc1	D1 ag 212.9
Brc1ccccc1-n1ncc2c1ncn1nc(Cc3ccccc3)nc21	D1 antagonist -63 (no result: DRD3 antagonist)
Cc1ccc(CNC(=O)Cn2cc(S(=O)(=O)Cc3ccccc3F)c3ccccc32)cc1	D1 ag 31.7 (no result: DRD3 antagonist)
Cc1nn(Cc2ccccc2)c2sc(C(=O)NCc3cccnc3)cc12	D1 antagonist -47, DRD3 antagonist inconclusive
Oc1ccc(Br)cc1CNc1cnc2ccccc2c1	none
O=C(O)C1CC=CCC1C(=O)N1CC=C(c2ccccc2)CC1 (stereo not given)	DRD3 antagonist -62
CCCCNC(=O)C(C#N)c1nc2ccccc2nc1N1CCN(Cc2ccc3c(c2)OCO3)CC1 (stereo not given)	none (no result: D1 ag, D1 antagonist, D1 PAM)
Cc1ccc(C(C)C)c(OCCn2c(=O)oc3ccccc32)c1	D1 ag 37
CCNC(=O)C(CCSC)NS(=O)(=O)c1ccc(C)cc1 (stereo not given)	none
CCCCCCCCCCCCCC[n+]1ccc(C)cc1	none (no result: D1 ag, D1 antagonist, DRD3 antagonist, D1 PAM)
O=C(Nc1nnc(SCc2ccc(Cl)cc2)s1)c1cnccn1	D1 antagonist -36
CC(=O)Nc1ccc(CN(C)c2c(C)nc3ccc(C(=O)N(C)Cc4ccco4)cn23)cc1	none (no result: D1 ag, D1 antagonist, D1 PAM)
Cc1ccccc1NC(=O)CC1SC(=O)N(c2ccccc2)C1=O (stereo not given)	DRD3 antagonist -92
O=C(NCc1ccc(F)cc1F)[C@@H]1CCCN1C(=O)[C@@H]1CCCN1C(=O)c1cccc2ccccc12	none (no result: D1 ag, D1 antagonist, D1 PAM)
CC(C)N(C)c1ncnc2c1ncn2[C@H]1CN(Cc2ccc(Cl)cc2)C[C@@H](CO)O1	none (no result: D1 ag, D1 antagonist, D1 PAM)
CC(=O)c1coc2ccc(OCCN3CCCCC3)cc12	DRD3 antagonist -83.5
CCC(NC(C)C)C(O)c1ccc(O)c2[nH]c(=O)ccc12 (stereo not given)	D3 ag 35
CC1(C)CC(=O)C(C=Nc2cc(C(=O)c3ccccc3)ccc2N)=C(O)C1	D1 antagonist -45, DRD3 antagonist -125
O=[N+]([O-])c1ccc(-c2ccc(/C=N/Nc3nc(N4CCCC4)nc(N4CCCC4)n3)o2)cc1	D1 ag 76
Cc1ccc(S(=O)(=O)N2CCCC(C(=O)NCCC(C)C)C2)cc1 (stereo not given)	none
Cn1c(-c2ccccc2)cnc1NCc1cccc([N+](=O)[O-])c1	none
CCC1(CC)NC(=S)N(Nc2ccccc2)C1=O	D1 antagonist -33
O=C(NN1C(=O)/C(=C/c2ccc(O)c(O)c2)SC1=S)c1ccccc1	DRD3 antagonist -63
O=S(=O)(NNC(=S)NCC1CCCO1)c1cc(Cl)ccc1Cl (stereo not given)	D1 antagonist -38.9
CN(C)CCCN(C(=O)COc1ccc(Cl)cc1)c1nc2c(F)cccc2s1	none
C/C=C/c1c(F)c(F)c(Oc2ccc(C(=O)O)cc2)c(F)c1F	D3 ag 31
CCn1cc(C(=O)NC2CCCc3c2cnn3-c2cccc(C)c2C)cn1 (stereo not given)	D1 ag 40.4 (no result: D3 ag, DRD3 antagonist)
c1ccc(COc2ccc(CNCc3cccs3)cc2)cc1	D1 ag 129, D1 PAM 42
CCOc1ncccc1C(=O)OCC(=O)NC1CCCCCC1	none
Cc1ccc(S(=O)(=O)Nc2ccc(NC(=O)c3c(F)c(F)c(F)c(F)c3F)cc2)cc1	D1 ag 47
CCOC(=O)/C=C/[C@H]1Cc2ccccc2CO1	none
COC(=O)/C(=C/c1cccnc1)NC(=O)c1ccccc1	DRD3 antagonist inconclusive
O=C(c1ccc([N+](=O)[O-])cc1)N(Cc1ccccc1)c1ccccn1	DRD3 antagonist -55
COc1cc(/C=C2\SC(c3ccc(C)cc3)=NC2=O)cc(OC)c1O	DRD3 antagonist -54
O=C(O)CCCNC(=O)CCn1nnc2ccccc2c1=O	none
COCCNC(=O)C1(C)CCCN(Cc2ccc(OC)cc2)C1 (stereo not given)	none (no result: D1 ag, D1 antagonist, D1 PAM)
CCc1ccc(N2CCn3c2nc2c3c(=O)n(C/C=C/c3ccccc3)c(=O)n2C)cc1	none (no result: DRD3 antagonist)
Cc1nnc(SCC(=O)N2CCN(S(=O)(=O)c3ccccc3)CC2)s1	D1 antagonist -39.3
CCOc1nc(C)ccc1-c1noc(CC)n1	D1 antagonist -38
